Consider 8 compounds from PubChem BioAssay (NCATS).

Experiment [1] can be described thus: Primary qHTS for inhibitors of La Crosse Virus (LACV) - induced cell death in SH-SY5Y cells (AID 1508616).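 Further: top concentration of the series differs between compounds; higher means more rescue of cells from virus-induced death.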 The method in brief:
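Protection against LACV-induced cell death is scored in SH-SY5Y cells exposed to compounds and virus (0.01 MOI) for 6 days. Data normalized to virus-infected DMSO wells and virus-free DMSO wells.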
In general terms: In qHTS, concentration-response curves come from the screen itself.

Experiment [2] is described as follows: A High-Content qHTS Against Drug Library for the Identification of Small Molecules that Inhibit DYT1 Early Onset Primary Dystonia-Associated Cell Pathology (AID 1645839; calls by dose curve). The method, boiled down:
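Readout: %pathology, the punctate EGFP-TorsinA distribution from imaging, as the primary channel and cell count as the toxicity counterscreen. HEK293 Flp-In cells expressing delE TorsinA were induced with tetracycline and treated with compound for 48 h.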

For experiment [3], the system named is Zika virus NS2B-NS3 protease (linked construct). As to the kind of experiment: Confirmatory screen NINDS AMC qHTS for Zika virus inhibitors (AID 1347152). Further: potency means the concentration at half of the fitted maximal effect; nearly all actives have a fitted effect of over 70% in size. The method in brief:
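Purified NS2B-NS3 protease with NS2B hydrophilic domain linked to NS3 protease domain by flexible linker, 1 nM final in 10 mM Tris-HCl pH 8.0, 0.01% Tween 20. Compounds preincubated 15 min, room temperature; Bz-Nle-KRR-AMC 10 microM (Km 18.3 µM); 15-min fluorescence change, 4-parameter Hill fit.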

Experiment [4] relates to CP260. As to the kind of experiment: qHTS profiling for inhibitors of Plasmodium falciparum proliferation (AID 504749). Further: potency means the concentration at half of the fitted maximal effect; nearly all actives have a fitted effect of over 60% in size. The note with it: P. falciparum in erythrocytes, SYBR Green DNA, 72 h; series mostly up to 28.7 µM. The method in brief: (§1)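 Parasite proliferation within erythrocytes, 72 h exposure. Endpoint: SYBR Green I fluorescence after overnight lysis at room temperature. Controls: 0.29 uM artemisinin, DMSO.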

The test system of experiment [5] is CP265. Described as above. The note with it: P. falciparum in erythrocytes, SYBR Green DNA, 72 h; series mostly up to 28.7 µM. The method in brief: as §1
Experiment [6] deals with ECU. The description is as above. The settings on record: P. falciparum in erythrocytes, SYBR Green DNA, 72 h; series mostly up to 28.7 µM. The method in brief: as §1
In experiment [7] the test system is HB3. The experiment is described as above. The settings on record: P. falciparum in erythrocytes, SYBR Green DNA, 72 h; series mostly up to 28.7 µM. The method, boiled down:
as §1

Experiment [8] concerns N140. The experiment is described as above. The note with it: P. falciparum in erythrocytes, SYBR Green DNA, 72 h; series mostly up to 28.7 µM. The method, boiled down: as §1
The test system of experiment [9] is P94_40. Described as above. The note with it: P. falciparum in erythrocytes, SYBR Green DNA, 72 h; series mostly up to 28.7 µM. The method, boiled down: as §1
Experiment [10] concerns PC26. Described as above. The note with it: P. falciparum in erythrocytes, SYBR Green DNA, 72 h; series mostly up to 28.7 µM. The method, boiled down:
as §1

Experiment [11] has as its system TAB109. The experiment is described as above. The note with it: P. falciparum in erythrocytes, SYBR Green DNA, 72 h; series mostly up to 28.7 µM. The method, boiled down:
as §1

Experiment [12] relates to TAB113. The experiment is described as above. The note with it: P. falciparum in erythrocytes, SYBR Green DNA, 72 h; series mostly up to 28.7 µM. The method in brief: as §1
Experiment [13] can be described thus: Confirmatory screen NINDS Rhodamine qHTS for Zika virus inhibitors (AID 1347161). Further: potency means the concentration at half of the fitted maximal effect; nearly all actives have a fitted effect of over 60% in size. The method in brief:
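Percent inhibition, normalized to uninhibited and enzyme-free controls, is fitted to a 4-parameter Hill equation. Fluorescence change comes from a 15-min cleavage of 1.5 microM bis-peptide Rhodamine110 substrate by 25 nM linked NS2B-NS3 at room temperature.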

Experiment [14] has as its target Cytochrome P450 2C9 (Homo sapiens) (UniProt P11712). As to the kind of experiment: qHTS Assay for Inhibitors and Substrates of Cytochrome P450 2C9 (AID 883). Further: potency means the concentration at half of the fitted maximal effect; nearly all actives have a fitted effect of over 60% in size. The method in brief: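 CYP2C9 deoxyluciferin hydroxylation, 37C, 60 min with NADPH regeneration; 10nM enzyme, 100uM Luciferin-H (KM). Glo detection reagent stopped reaction; luminescence normalized to sulphaphenazole (57uM) full inhibition.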

Experiment [15] is described as follows: NCATS anti-infectives library activity on the primary C. elegans qHTS viability assay (AID 1745855; calls by dose curve). The method in brief: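 Viability read-out is GFP fluorescence of PE254-GFP-FLuc C. elegans, measured by laser cytometry (488 nm) at day 0, 3 and 7. Ten L1 worms per well were incubated 7 days at 21 °C with compounds and bacterial capsules in S medium.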
A short description of experiment [16]: Confirmatory qHTS for small molecule stabilizers of the endoplasmic reticulum resident proteome: Secreted ER Calcium Modulated Protein (SERCaMP) assay (AID 1508628). Further: nearly all actives have a fitted effect of over 40% in size. The method, boiled down:
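SH-SY5Y cells stably expressing GLuc-SERCaMP, treated 16 h with compound (primary 1.53, 7.67, 38.3 uM; confirmation 11 concentrations, up to 76.6 uM), then 100 nM thapsigargin for 4 h. Secreted Gaussia luciferase in medium read by coelenterazine luminescence.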

Experiment [17] is described as follows: Cell Viability qHTS for small molecule stabilizers of the endoplasmic reticulum resident proteome (AID 1508629).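 Further: potency means the concentration at half of the fitted maximal effect; compound exposure about 46 h in total before the viability read.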 The note with it: cell viability counter-screen, 100 nM thapsigargin for final 4 h.
Experiment [18] concerns the target Muscarinic acetylcholine receptor M1 (Rattus norvegicus) (UniProt P08482). As to the kind of experiment: qHTS Assay for Antagonists of Acetylcholine Muscarinic M1 Receptor: Kinetic Measurement of Intracellular Calcium Response (AID 943). Further: potency means the concentration at half of the fitted maximal effect; nearly all actives have a fitted effect of over 75% in size. The method, boiled down: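 Rat M1-CHO cells, 2000/well, overnight → Fluo-4 no-wash dye with probenecid, 1 h 37C → compound 10 min, room temp → basal read 6 s → carbachol EC80 (100 nM) → 4 min kinetic read; peak/basal.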

Experiment [19] can be described thus: Validation of Assay for Modulators of Lamin A Splicing (AID 1459; active means well fitted curve in the direction sought with a large enough effect in the signal ratio; the % refers to the signal ratio;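 further: cells exposed to compound for two days before reading; ratio rise marks activators and ratio drop marks inhibitors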). The method in brief:
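S3 HeLa cells stably expressing a lamin A-EGFP splicing minigene and DsRed2 were seeded at 600 cells/well in Opti-MEM with 2% FBS, pin-dosed, and incubated 48 hrs at 37 °C, 5% CO2. Laser-scanning cytometry (488 nm) gave GFP/RFP total intensity ratio.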

For experiment [20], the target named is DNA repair nuclease/redox regulator APEX1 (Homo sapiens) (UniProt P27695). As to the kind of experiment: qHTS Validation Assay for Inhibitors of the Human Apurinic/apyrimidinic Endonuclease 1 (APE1) (AID 1705;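 further: TAMRA fluorescence gain over two minutes as APE1 cuts a quenched THF abasic duplex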). The method, boiled down: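 Human APE1 was preincubated with compound for 15 min at room temperature, then 50 nM (final) THF-abasic double-stranded DNA substrate bearing 5'-TAMRA and 3'-BHQ-2 was added. Incision-driven fluorescence rise (ex 525/em 598 nm) was read kinetically.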

Results filed as inconclusive are left out. Calls of active or inactive are those of the source. Unless noted, the call rests on the fitted dose curve; in most records, active means well fitted curve in the direction sought with a large enough effect; inconclusive means small, poorly fitted or top-dose-only effect, or another doubt; inactive means no such curve, though single readings can be large; an effect the other way counts as inactive or inconclusive.

Chain of DNA repair nuclease/redox regulator APEX1 (Homo sapiens) (P27695 whole entry, looked up): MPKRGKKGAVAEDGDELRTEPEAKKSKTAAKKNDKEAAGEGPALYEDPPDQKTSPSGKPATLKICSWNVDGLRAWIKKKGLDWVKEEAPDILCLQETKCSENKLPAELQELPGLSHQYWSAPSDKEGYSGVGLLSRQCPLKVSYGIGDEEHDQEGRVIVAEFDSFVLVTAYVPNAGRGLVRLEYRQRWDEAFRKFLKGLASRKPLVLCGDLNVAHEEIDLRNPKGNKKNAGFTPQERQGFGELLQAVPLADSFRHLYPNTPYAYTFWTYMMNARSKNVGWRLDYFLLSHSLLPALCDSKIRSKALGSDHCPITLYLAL
Chain of Muscarinic acetylcholine receptor M1 (Rattus norvegicus) (P08482 whole entry, looked up): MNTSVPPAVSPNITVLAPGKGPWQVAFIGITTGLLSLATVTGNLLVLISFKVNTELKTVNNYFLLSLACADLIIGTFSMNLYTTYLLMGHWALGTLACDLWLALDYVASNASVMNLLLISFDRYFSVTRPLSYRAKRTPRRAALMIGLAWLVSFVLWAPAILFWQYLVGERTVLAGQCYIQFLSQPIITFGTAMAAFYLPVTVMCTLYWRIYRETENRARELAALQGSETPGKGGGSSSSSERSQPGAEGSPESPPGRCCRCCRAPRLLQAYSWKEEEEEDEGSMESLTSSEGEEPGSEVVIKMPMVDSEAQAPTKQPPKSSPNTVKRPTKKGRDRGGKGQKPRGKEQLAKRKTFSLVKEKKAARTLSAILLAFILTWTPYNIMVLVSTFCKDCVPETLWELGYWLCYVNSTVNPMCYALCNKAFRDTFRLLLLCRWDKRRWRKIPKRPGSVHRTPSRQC
Chain of Cytochrome P450 2C9 (Homo sapiens) (P11712 whole entry, looked up): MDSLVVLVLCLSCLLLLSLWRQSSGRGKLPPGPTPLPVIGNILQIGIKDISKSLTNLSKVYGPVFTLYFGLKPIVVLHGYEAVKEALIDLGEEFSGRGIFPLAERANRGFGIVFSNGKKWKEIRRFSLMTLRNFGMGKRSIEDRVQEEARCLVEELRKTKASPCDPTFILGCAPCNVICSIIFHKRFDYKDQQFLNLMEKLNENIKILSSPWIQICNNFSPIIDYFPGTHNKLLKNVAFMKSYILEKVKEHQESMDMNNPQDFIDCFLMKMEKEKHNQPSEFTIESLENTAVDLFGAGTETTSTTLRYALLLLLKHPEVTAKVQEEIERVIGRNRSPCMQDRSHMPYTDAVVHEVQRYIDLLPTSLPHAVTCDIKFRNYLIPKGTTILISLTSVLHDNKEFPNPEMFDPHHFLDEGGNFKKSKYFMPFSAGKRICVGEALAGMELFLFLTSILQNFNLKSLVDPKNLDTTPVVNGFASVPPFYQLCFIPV

In the case of `CCN(CC)c1ccc(C(=C2C=CC(=[N+](CC)CC)C=C2)c2cc(S(=O)(=O)O)ccc2S(=O)(=O)[O-])cc1`, the compound was called inactive in experiment [1] and in [2].
Turning to `CN(Cc1ccc(C(=O)O)cc1)c1ccc(OCc2c(-c3c(Cl)cccc3Cl)noc2C2CC2)nc1C(F)(F)F`, the Potency in experiment [3] was 13.9 µM (active).
In the case of `O=C(CC1NCCC[C@H]1O)Cn1cnc2cc(Br)c(Cl)cc2c1=O` (stereo not given in full), the Potency in experiment [4] was 2.51 µM (active); in [5] it was 5.01 µM (active); in experiment [6], 5.01 µM (active); in experiment [7], 2 µM (active); in [8], 3.16 µM (active); in [9] it was 1.41 µM (active). Further, the Potency in experiment [10] is 3.79 µM (active); in experiment [11] it was 0.794 µM (active); in [12], 2.24 µM (active).
As to `O=C(O)c1ccc(O)c2ncc(N3CCCN(CCc4cccc5ccccc45)CC3)cc12`, the Potency in [13] is 13.9 µM (active).
For `Cc1nc2c(O)cccc2c(=O)[nH]1`, the Potency in experiment [14] was 3.98 µM (active). Besides, the Potency result in [15] was “inactive”.
`CS(=O)(=O)CCNCc1nc(-c2ccc3ncnc(Nc4ccc(OCc5cccc(F)c5)c(Cl)c4)c3c2)cs1`: the Potency result in [16] is “inactive”. In addition, in experiment [17], the Potency was 15.8 µM (active).
In the case of `CN1CCN(CCC=C2c3ccccc3Sc3ccc(S(=O)(=O)N(C)C)cc32)CC1`, in experiment [18], the Potency is 14.1 µM (active).
For `CC(C)=CCC/C(C)=C/CC/C(C)=C/CSc1ccccc1C(=O)O`, the compound was called inactive in experiment [19]. In addition, the Potency result in experiment [20] is “inactive”.
